# High-throughput results: PubChem BioAssay, National Center for Advancing Translational Sciences (NCATS)
# A selection: hits, their analogues and other compounds. The true share with any hit is near 14%.
# HCMV inh: inhibitors of human cytomegalovirus. hit rate 4.5% among 410,000. HFF cells, HCMV-luciferase reporter, 72 h; stronger effect = lower value. activity change, negative = inhibition, % at 57.5 µM; in the data active = activity change below about -60%; inconclusive = no clear call, values can overlap the other calls; inactive = above about -39%
#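 Compounds were evaluated in HFFs infected with an HCMV luciferase reporter virus (MOI 1 PFU/cell). Luciferase in lysates collected 72 h post infection served as the replication measure.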
# Giardia FBPA inh: blocks Giardia fructose-bisphosphate aldolase activity; A8B2U2; purified Giardia FBPA; Potency, µM (series often up to 59.6 µM), for inactives: at the highest dose activity, negative = inhibition, usual class: inhibitors; hit rate 0.71% among 290,000; AID 2451; also: potency is read from the fitted curve at half-maximal effect; nearly all actives have a fitted effect of over 55% in size
# Target sequence (A8B2U2 whole entry, looked up): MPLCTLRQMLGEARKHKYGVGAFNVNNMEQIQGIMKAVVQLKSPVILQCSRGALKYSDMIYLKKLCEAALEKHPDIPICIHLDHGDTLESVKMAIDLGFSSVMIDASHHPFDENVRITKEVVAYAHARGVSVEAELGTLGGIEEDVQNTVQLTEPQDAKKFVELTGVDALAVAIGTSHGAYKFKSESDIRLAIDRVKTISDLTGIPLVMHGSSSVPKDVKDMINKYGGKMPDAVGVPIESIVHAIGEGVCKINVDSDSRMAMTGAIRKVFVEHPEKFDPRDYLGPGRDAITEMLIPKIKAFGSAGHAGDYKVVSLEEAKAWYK
#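 Giardia FBPA (40 nM reagent) was preincubated 10 min at RT with compound (up to 57.5 uM final), then substrate plus GAPDH/TPI/NAD/arsenate coupling system with diaphorase/resazurin was added; resorufin fluorescence (525/598 nm) was read after 20 min.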
# Pf growth 96h: P. falciparum growth inhibition at 96 hour, primary screen for plastid delayed-death inhibitors; P. falciparum luciferase reporter growth, 96 h; hit rate 6.9% among 320,000; Potency, µM (top dose mostly 28.7 µM), for the others: at the top dose activity change, negative = inhibition, hits mostly inhibitors; also: potency is read from the fitted curve at half-maximal effect
#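 Cell-based qHTS: luciferase-tagged P. falciparum in erythrocytes (2% hematocrit, 0.05% parasitemia final) incubated with compounds for 96 hours, 37 C, 5% CO2; luciferase detection reagent then added and luminescence measured.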
# Sm TGR inh: blocks Schistosoma mansoni thioredoxin glutathione reductase. purified TGR, DTNB reduction, TNB absorbance 405 nm. Potency, µM (doses to about 114 µM), for inactives: top-dose activity change, negative = inhibition, usual class: inhibitors. hit rate 3% among 360,000. Q962Y6; also: potency is read from the fitted curve at half-maximal effect; nearly all actives have a fitted effect of over 60% in size
#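 First, TGR (20 nM dispensed) and NADPH were mixed with compound. Second, a 15 min room-temperature incubation followed. Third, further NADPH and then DTNB were added to start the reaction. Finally, TNB absorbance was monitored kinetically.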
# Pf growth 48h: inhibits P. falciparum growth in the first generation, 48 h. P. falciparum luciferase growth in erythrocytes, 48 h. Potency, µM (doses to about 28.7 µM), without a hit: at the highest dose activity change, negative = inhibition, most hits filed as inhibitors. hit rate 5.9% among 310,000; also: potency is read from the fitted curve at half-maximal effect
#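 Luciferase-expressing parasites in RBCs, 2% Hct / 0.1% parasitemia final; RPMI 1640 + 0.5% Albumax; 37 C, 5% CO2, one generation; luminescence read-out, lower signal = inhibition.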
# Numbers without * were called inactive; ? = inconclusive; . = no result given; [ ] = another dose, or the depositor's remark. Unless noted, calls follow the shape of the dose curve; as a rule, active = well fitted curve in the direction sought with a large enough effect; inconclusive = small, poorly fitted or top-dose-only effect, or another doubt; inactive = no such curve, though single readings can be large; an effect the other way counts as inactive or inconclusive. % is scaled to controls: 0 for no effect and ±100 for the full control effect.
SMILES,HCMV inh,Giardia FBPA inh,Pf growth 96h,Sm TGR inh,Pf growth 48h
COc1cccc(C(=O)Nc2cc(NC(=O)c3ccco3)ccc2OC)c1,-18,-1%,-5%,0%,-22%
CCC(C)[C@H](NC(=O)C1CC(=O)N(c2ccc3c(c2)OCCO3)C1)C(=O)N1CCCCC1 (some centres undefined),-39,-1%,36%,-10%,21%
O=c1cc(CCl)nc2sc3ccccc3n12,?,3%,-11%,40µM*,5%
CC(=O)N1C(=O)/C(=C2\SC(=S)N(NS(=O)(=O)c3ccc(C)cc3)C2=O)c2ccccc21,16,-17%,82%,2.5µM*,6%
O=C(Nc1cc(S(=O)(=O)N2CCCCC2)ccc1N1CCOCC1)c1cc(=O)[nH]c2ccccc12,?,1%,8.3µM*,1%,?
O=C(O)CCn1c2c(c3ccccc31)CCCC2,14,11%,.,2%,18%
Cn1ncc2c(N3CCN(c4ccccc4F)CC3)ncnc21,?,0%,.,8%,?
CCN1[C@@H]2c3ccc(-c4ccc(OC)cc4)c(=O)n3C[C@@H]2[C@@H](CO)[C@@H]1C(=O)NCCN1CCCCC1,10,.,.,.,.
O=C(NNC(=O)c1ccccc1OCc1ccccc1)c1ccccc1F,132,-11%,68%,-3%,41%
CCc1nn(C)c(-c2n[nH]c(=S)n2N)c1Cl,58,?,2%,0%,20%
Cc1ccccc1NC(NC(=O)c1cccnc1)C(Cl)(Cl)Cl (centres undefined),-10,3%,-12%,-17%,?
Cc1ccc(C)c(N2CCN(C(=O)C3CCCN(Cc4nc(-c5cccc(Cl)c5)oc4C)C3)CC2)c1 (centres undefined),0,.,.,-3%,.
CCOc1ccc(N(CC(=O)NC2CCCC2)C(=O)CSc2nnc(COc3ccccc3)o2)cc1,?,1%,7.4µM*,18%,.
COc1ccc(Cl)cc1C(=O)NCCc1ccc(S(=O)(=O)NC(=O)NC2CCCCC2)cc1,-63*,?,?,-5%,-9%
C=CCn1c(N)c(C(=O)OC(C)(C)C)c2nc3ccccc3nc21,9,-11%,.,?,.
CCc1ccccc1NC(=S)NN,0,16µM*,4%,3%,16%
CCc1ccc(N(CC(=O)NCc2ccco2)C(=O)CCC(=O)Nc2nccs2)cc1,16,10%,-25%,-6%,-19%
Cc1c(C(=O)Nc2ccc(F)cc2F)oc2ccc3c(c12)C(=O)CC(C)(C)O3,?,.,.,-26%,.
O=S(Cc1ccc(Cl)cc1)CC(O)(c1ccccc1)c1ccccc1 (centres undefined),28,5%,0%,0%,-2%
COc1ccccc1CNC(=O)c1cccc(N(C)C)c1,0,-1%,.,-3%,2%
C=CCOC(=O)C(C(C)=O)C(NC(=O)OC)c1cccs1 (centres undefined),.,-2%[12.9 µM],.,.,.
COc1ccc(NC(=O)C2Cc3ccccc3CN2C(=O)c2ccco2)cc1 (centres undefined),1,.,5%,?,-1%
N#CCCN(C(=O)COC(=O)CCc1nc2ccccc2c(=O)[nH]1)c1ccc(F)cc1,-1,.,-20%,0%,-12%
FC(F)(F)c1nnc2c(Sc3ccccn3)nc3ccccc3n12,-3,6%,3%,25µM*,9.3µM*
Cc1ccc(Cl)cc1S(=O)(=O)N1CCC(C(=O)NC2CCN(Cc3ccccc3)CC2)CC1,-72*,8%,0%,-6%,7.4µM*
SMILES,HCMV inh,Giardia FBPA inh,Pf growth 96h,Sm TGR inh,Pf growth 48h
N/C(Cc1ccc(Cl)cc1)=N\OC(=O)c1ccc2ccccc2c1,10,7%,10µM*,2%,?
N#Cc1cccc(-c2ccc3c(c2)COCC(=O)N3CCN2CCOCC2)c1,-11,.,.,.,.
O=C(O)CCCCCNC(=O)/C(=C\c1ccco1)NC(=O)c1ccco1,-5,?,?,100µM*,8%
CSc1nn(CC(=O)Nc2ccc(C)cc2C)c(N)c1S(=O)(=O)c1ccc(Cl)cc1,1,.,.,-1%,.
Clc1ccc(C2Nc3cccc4cccc(c34)N2)cc1,47,?,2%,16µM*,?
COc1ccc2cc(C(N)=O)c(=Nc3ccc(C)cc3)oc2c1,-83*,1%,90%,7%,?
S=c1sscc1-c1ccccc1,-28,.,.,.,.
O=C1/C(=C/c2ccccc2)NC(=S)N1C(c1ccccc1)c1ccccc1,-20,-1%,.,-14%,12µM*
CCCCN1C(=O)NC(c2ccc(OC)cc2)C(C(=O)OCc2ccccc2)=C1C (centres undefined),-15,-4%,5.2µM*,7%,?
COc1ccc(C(=O)N/N=C(\C)c2ccccn2)cc1OC,-112*,?,51%,-1%,?
Cc1ccc(-c2cc(C(=O)NCCCN3CCOCC3)c3ccccc3n2)cc1C,-92*,-17%,?,-11%,-96%
O=C(CSc1nc(-c2ccco2)cc(C(F)(F)F)n1)N1CCN(c2ccc(Cl)cc2)CC1,-21,-3%,?,-14%,?
Cc1cc(C)n2nc(C)c(-c3ccccc3)c2n1,0,.,.,.,.
Cc1ccccc1C(=O)Nc1cccc(NC(=O)c2ccc(F)cc2)c1,?,3%,10µM*,-20%,-11%
CCOc1ccc(C(=O)NC(=S)Nc2ccccc2N2CCC(C)CC2)cc1[N+](=O)[O-],-97*,3%,.,8%,?
COc1ccc(O[C@H]2C=C[C@@H](c3ccccc3)O[C@@H]2CO/N=C(\C)CCN2CCCc3nc(C)c(C)cc32)cc1,.,16%[12.9 µM],.,.,.
O=S(=O)([O-])CCC[N+]1(CC#Cc2ccccc2)CCCCC1,-30,5%,0%,3%,8%
Cc1cccc(NC(=O)C(=O)NNC(=O)c2ccc(C(C)(C)C)cc2)c1,-18,?,?,8%,26%
CCOc1cc(C(=O)N2CCC(CC3CC(c4ccc(Cl)cc4)=NO3)(C(=O)NCC3CCCCC3)CC2)cc(OCC)c1OCC (centres undefined),64,-3%,0.23µM*,1%,0.29µM*
N#Cc1c(-c2ccccc2)ccn(Cc2cccc(Cl)c2)c1=O,67,-2%,13µM*,-14%,?
COc1cc(C(=O)NC(=S)Nc2ccc(N3CCCC3)cc2)cc(OC)c1OC,-6,-12%,?,-19%,9.3µM*
CCOC(=O)c1c(-c2ccccc2Cl)csc1NC(=O)c1cc(S(=O)(=O)N2CCOCC2)ccc1C,?,-4%,?,-4%,15µM*
CCc1nn2c(=O)cc(COC(=O)c3cccc(NC(=O)c4cccs4)c3)nc2s1,67,.,.,1%,.
